The values below come from PubChem BioAssay (EPA / NIEHS).

Activity calls are given as the source filed them. Rule for the calls: active = hit-call score of the fitted dose curve at least 0.9, where 1 is the maximum; inactive = score below 0.9.

The target in experiment [1] is Transcription factor E2F1 (Homo sapiens) (UniProt Q01094). Briefly: ATG_E2F_CIS: Attagene CIS-FACTORIAL HepG2 Assay for human E2F Transcription Factor 1 (AID 2282935). Particulars: HepG2 Attagene cis-reporter, E2F reporter RNA transcripts; actives raise or lower the signal. Put shortly: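 Multiplexed cis-reporter assay: HepG2, transient transfection, 24 h dosing, mRNA quantitation by labeled RT-PCR and CE.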

Experiment [2] is described as follows: ATG_E_Box_CIS: Attagene CIS-FACTORIAL HepG2 Assay for human Enhancer Box (E-box) (AID 2282936). Particulars: HepG2 E-box cis-reporter transcription, actives raise or lower the signal. In a few lines: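 Multiplexed CIS reporter system in transiently transfected HepG2 cells measures native transcription factor activity. Reporter RNA after 24 h exposure is profiled by RT-PCR-capillary electrophoresis.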

Experiment [3] can be described thus: ATG_M_61_CIS: Attagene CIS-FACTORIAL HepG2 Assay for M61 Transcription Factor (Internal Marker) (AID 2282937). The following applies: HepG2 Attagene CIS-FACTORIAL M61 internal marker reporter; actives raise or lower the signal. Put shortly: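 Readout is reporter mRNA by RT-PCR, fluorescent primer extension and capillary electrophoresis, with gain or loss fitted relative to DMSO. Transfected HepG2 cells carrying endogenous-TF-driven cis reporters were exposed to chemicals for 24 hours.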

A short description of experiment [4]: ATG_EGR_CIS: Attagene CIS-FACTORIAL HepG2 Assay for human Early Growth Response 1 (EGR1) (AID 2282938). The following applies: HepG2 Attagene CIS-FACTORIAL EGR reporter mRNA; actives raise or lower the signal. Put shortly: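 After 24 h compound exposure, RNA from reporter-transfected HepG2 cells was reverse-transcribed, PCR-amplified, fluorescently labelled and resolved by capillary electrophoresis. EGR1 reporter transcript changes, up or down, were fitted against DMSO, reflecting endogenous transcription-factor activity.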

A short description of experiment [5]: ATG_M_19_CIS: Attagene CIS-FACTORIAL HepG2 Assay for M19 Transcription Factor (Internal Marker) (AID 2282939). The following applies: HepG2 Attagene CIS-FACTORIAL M19 internal marker reporter; actives raise or lower the signal. Put shortly: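 Readout: fluorescent reporter-transcript fragments by capillary electrophoresis after RT-PCR. Human HepG2 liver cells carried transfected MRTU constructs reporting endogenous transcription-factor activity; exposure 24 h. Gain or loss of signal fitted relative to DMSO.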

The nature of experiment [6]: ATG_Ets_CIS: Attagene CIS-FACTORIAL HepG2 Assay for human Erythroblast Transformation Specific (ETS) (AID 2282941). Particulars: HepG2 ETS cis-reporter transcription, actives raise or lower the signal. Put shortly: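 HepG2 cells transiently transfected with cis-promoter reporter transcription units were dosed for 24 h; reporter mRNA was measured by RT-PCR, 6-FAM primer extension, HpaI digestion and capillary electrophoresis, with bidirectional fitting against DMSO baseline.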

Experiment [7] addresses Hepatocyte nuclear factor 3-beta (Homo sapiens) (UniProt Q9Y261). Briefly: ATG_FoxA2_CIS: Attagene CIS-FACTORIAL HepG2 Assay for human Forkhead box A2 (FOXA2) (AID 2282942). The following applies: HepG2 cis-reporter transcription factor activity, 24 h; actives raise or lower the signal. Put shortly: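 Endogenous transcription factor activity is captured via cis-element-driven reporter transcripts in transfected HepG2. Total RNA taken at 24 h post-dosing; labelled RT-PCR products resolved by capillary electrophoresis. Gain or loss fitted versus DMSO.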

Experiment [8] can be described thus: ATG_FoxO_CIS: Attagene CIS-FACTORIAL HepG2 Assay for human Forkhead box O (FoxO) (AID 2282943). Particulars: HepG2 Attagene cis-reporter, FoxO element, mRNA; actives raise or lower the signal. Put shortly:
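Values reflect reporter mRNA induction or loss in HepG2 cells 24 h post-dosing, fitted bidirectionally with DMSO as negative control and baseline. Detection used RT-PCR and fluorescence capillary electrophoresis.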

The nature of experiment [9]: ATG_GATA_CIS: Attagene CIS-FACTORIAL HepG2 Assay for human GATA Binding Protein (AID 2282944). Particulars: HepG2 GATA cis-element reporter, Attagene multiplex mRNA; actives raise or lower the signal. Put shortly: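 Read-out: fluorescent reporter mRNA fragments resolved by capillary electrophoresis after RT-PCR. Human liver HepG2 cells carried transiently transfected cis-regulated reporter constructs; chemicals incubated 24 h; gain or loss of signal fitted relative to DMSO.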

Experiment [10] is described as follows: ATG_GLI_CIS: Attagene CIS-FACTORIAL HepG2 Assay for human Zinc Finger Protein GLI1 (AID 2282945). Particulars: HepG2, Attagene cis-factorial reporter mRNA, GLI element; actives raise or lower the signal. Put shortly:
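HepG2 cells transiently transfected with cis-promoter multiplexed reporter units report endogenous transcription factor activity. After 24 h chemical exposure, reporter mRNA was quantified by RT-PCR, 6-FAM labelling, HpaI digestion and capillary electrophoresis, with bidirectional fitting against DMSO.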

A short description of experiment [11]: ATG_ISRE_CIS: Attagene CIS-FACTORIAL HepG2 Assay for human Interferon Regulatory Factor 1 (IRF1) binding to an Interferon-Stimulated Response Element (ISRE) (AID 2282948). Particulars: HepG2 ISRE cis-reporter (Attagene), mRNA transcription readout; actives raise or lower the signal. In a few lines:
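HepG2 cells transiently transfected with multiplexed cis-promoter reporter units; after 24 h compound exposure, reporter mRNA quantified by RT-PCR, FAM labelling, HpaI digestion and capillary electrophoresis. Bidirectional fit versus DMSO baseline.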

A short description of experiment [12]: ATG_M_32_CIS: Attagene CIS-FACTORIAL HepG2 Assay for M32 Transcription Factor (Internal Marker) (AID 2282949).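 Note: background control marker of the multiplexed CIS panel rather than a real target.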 Particulars: HepG2 Attagene cis-factorial M32 reporter, mRNA; actives raise or lower the signal. Put shortly: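 Fluorescent capillary electrophoresis peaks of HpaI-digested, FAM-labelled RT-PCR reporter products give the signal. Source: transiently transfected human liver HepG2 cells, 24 h after chemical dosing; bidirectional fitting against DMSO.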

Experiment [13] is described as follows: ATG_M_06_CIS: Attagene CIS-FACTORIAL HepG2 Assay for M06 Transcription Factor (Internal Marker) (AID 2282950). The following applies: HepG2 Attagene CIS-FACTORIAL M06 internal marker reporter; actives raise or lower the signal. Put shortly: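 Terse: HepG2, transient MRTU transfection (FuGene 6), 24 h dosing; total RNA, oligo(dT) RT, PCR, FAM label, HpaI cut, capillary electrophoresis; bidirectional fit vs DMSO baseline; background-control endpoint.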

The target of experiment [14] is Hypoxia-inducible factor 1-alpha (Homo sapiens) (UniProt Q16665). Description: ATG_HIF1a_CIS: Attagene CIS-FACTORIAL HepG2 Assay for human Hypoxia Inducible Factor 1 (HIF1A) (AID 2282951). Particulars: HepG2 Attagene cis-factorial HIF1a reporter transcription; actives raise or lower the signal. Put shortly: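 Activity is fitted in both directions relative to DMSO. Reporter transcripts are read by RT-PCR, fluorescent primer extension and capillary electrophoresis after 24 h chemical treatment. The cells are HepG2 carrying transiently transfected cis-element-driven reporter units responding to endogenous factors.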

In experiment [15] the target is Hepatocyte nuclear factor 6 (Homo sapiens) (UniProt Q9UBC0). Description: ATG_HNF6_CIS: Attagene CIS-FACTORIAL HepG2 Assay for human Hepatocyte Nuclear Factor 6 (HNF6) (AID 2282952). The following applies: HepG2 Attagene cis-factorial HNF6 reporter transcription; actives raise or lower the signal. Put shortly: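 Reporter mRNA induction or loss in HepG2 after 24 h exposure; transient cis-MRTU transfection; fragments quantified by capillary electrophoresis; bidirectional analysis, DMSO as negative control.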

Experiment [16] addresses Heat shock factor protein 1 (Homo sapiens) (UniProt Q00613). Description: ATG_HSE_CIS: Attagene CIS-FACTORIAL HepG2 Assay for human Heat Shock Transcription Factor 1 (HSE) (AID 2282953). Particulars: HepG2 HSE cis-reporter, Attagene RNA transcription; actives raise or lower the signal. In a few lines: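 Read-out: fluorescence of reporter-specific RT-PCR fragments separated by capillary electrophoresis. HepG2 carrying transfected cis-element reporter units; 24 h dosing; activity fitted in both directions relative to DMSO baseline.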

A short description of experiment [17]: ATG_MRE_CIS: Attagene CIS-FACTORIAL HepG2 Assay for human Metal Responsive Element (MRE) (AID 2282954). The following applies: HepG2 MRE cis-reporter transcription, Attagene multiplex; actives raise or lower the signal. In a few lines:
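Step one: transfect HepG2 with cis-regulated reporter units. Step two: dose 24 h. Step three: isolate RNA, RT-PCR, 6-FAM label, HpaI digest, capillary electrophoresis. Fit bidirectionally to DMSO.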

The nature of experiment [18]: ATG_ERE_CIS: Attagene CIS-FACTORIAL HepG2 Assay for Estrogen Response Element (ERE) (AID 2282940). Particulars: HepG2 ERE cis-reporter, Attagene RNA transcript; actives raise or lower the signal. Put shortly:
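Readout: reporter mRNA induction by RT-PCR, FAM-labelled primer extension, HpaI digestion and capillary electrophoresis, 24 h after dosing transfected HepG2 cells. Endogenous transcription factors act on cis-element-regulated reporters. Gain or loss fitted against DMSO.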

A short description of experiment [19]: ATG_GRE_CIS: Attagene CIS-FACTORIAL HepG2 Assay for human Glucocorticoid Response Elements (GRE) (AID 2282947). Particulars: HepG2 GRE cis-reporter, Attagene multiplex mRNA; actives raise or lower the signal. In a few lines: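 Following 24 h chemical exposure of transiently transfected HepG2 cells, total RNA was reverse-transcribed and reporter cDNA amplified, fluorescently labelled and sized by capillary electrophoresis. Signal gain or loss was fitted relative to DMSO vehicle.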

Chain of Hepatocyte nuclear factor 6 (Homo sapiens) (Q9UBC0 whole entry, looked up, the tested form may be a part): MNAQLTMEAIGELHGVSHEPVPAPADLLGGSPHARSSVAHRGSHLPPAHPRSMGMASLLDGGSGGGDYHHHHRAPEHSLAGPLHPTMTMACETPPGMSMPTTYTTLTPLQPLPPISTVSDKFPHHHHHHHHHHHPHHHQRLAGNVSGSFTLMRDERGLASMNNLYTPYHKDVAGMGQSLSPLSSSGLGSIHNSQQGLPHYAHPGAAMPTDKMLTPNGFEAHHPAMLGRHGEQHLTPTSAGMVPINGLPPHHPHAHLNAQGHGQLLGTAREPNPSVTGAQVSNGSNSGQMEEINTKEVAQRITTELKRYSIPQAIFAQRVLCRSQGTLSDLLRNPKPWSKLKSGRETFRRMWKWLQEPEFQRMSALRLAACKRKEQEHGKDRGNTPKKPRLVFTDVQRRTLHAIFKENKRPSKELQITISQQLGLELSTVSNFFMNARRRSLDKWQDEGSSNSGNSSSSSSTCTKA
Chain of Transcription factor E2F1 (Homo sapiens) (Q01094 whole entry, looked up): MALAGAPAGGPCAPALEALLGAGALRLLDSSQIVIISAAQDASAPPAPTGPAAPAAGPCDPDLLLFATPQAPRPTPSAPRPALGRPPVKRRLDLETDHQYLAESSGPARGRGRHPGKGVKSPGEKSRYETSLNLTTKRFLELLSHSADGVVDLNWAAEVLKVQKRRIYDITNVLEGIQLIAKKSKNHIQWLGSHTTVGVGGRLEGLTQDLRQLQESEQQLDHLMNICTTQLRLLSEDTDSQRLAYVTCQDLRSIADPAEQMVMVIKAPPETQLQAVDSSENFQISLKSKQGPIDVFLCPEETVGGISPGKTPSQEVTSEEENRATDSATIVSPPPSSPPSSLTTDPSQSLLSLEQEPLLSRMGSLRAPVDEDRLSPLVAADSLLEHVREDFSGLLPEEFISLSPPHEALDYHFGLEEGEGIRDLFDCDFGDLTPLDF
Chain of Hepatocyte nuclear factor 3-beta (Homo sapiens) (Q9Y261 whole entry, looked up): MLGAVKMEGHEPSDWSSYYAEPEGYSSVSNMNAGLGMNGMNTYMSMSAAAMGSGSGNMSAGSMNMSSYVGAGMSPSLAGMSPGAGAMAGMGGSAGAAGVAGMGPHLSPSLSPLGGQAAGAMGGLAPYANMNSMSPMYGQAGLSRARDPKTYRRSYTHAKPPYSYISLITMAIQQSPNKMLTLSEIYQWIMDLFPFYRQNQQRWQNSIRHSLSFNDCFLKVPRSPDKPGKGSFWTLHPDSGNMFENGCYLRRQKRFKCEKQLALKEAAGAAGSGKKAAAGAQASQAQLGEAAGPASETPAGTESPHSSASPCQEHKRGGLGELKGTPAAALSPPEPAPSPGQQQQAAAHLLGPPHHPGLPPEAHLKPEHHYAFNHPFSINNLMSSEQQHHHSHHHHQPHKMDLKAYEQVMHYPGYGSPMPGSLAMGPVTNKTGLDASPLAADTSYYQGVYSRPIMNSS
Chain of Hypoxia-inducible factor 1-alpha (Homo sapiens) (Q16665 whole entry, looked up): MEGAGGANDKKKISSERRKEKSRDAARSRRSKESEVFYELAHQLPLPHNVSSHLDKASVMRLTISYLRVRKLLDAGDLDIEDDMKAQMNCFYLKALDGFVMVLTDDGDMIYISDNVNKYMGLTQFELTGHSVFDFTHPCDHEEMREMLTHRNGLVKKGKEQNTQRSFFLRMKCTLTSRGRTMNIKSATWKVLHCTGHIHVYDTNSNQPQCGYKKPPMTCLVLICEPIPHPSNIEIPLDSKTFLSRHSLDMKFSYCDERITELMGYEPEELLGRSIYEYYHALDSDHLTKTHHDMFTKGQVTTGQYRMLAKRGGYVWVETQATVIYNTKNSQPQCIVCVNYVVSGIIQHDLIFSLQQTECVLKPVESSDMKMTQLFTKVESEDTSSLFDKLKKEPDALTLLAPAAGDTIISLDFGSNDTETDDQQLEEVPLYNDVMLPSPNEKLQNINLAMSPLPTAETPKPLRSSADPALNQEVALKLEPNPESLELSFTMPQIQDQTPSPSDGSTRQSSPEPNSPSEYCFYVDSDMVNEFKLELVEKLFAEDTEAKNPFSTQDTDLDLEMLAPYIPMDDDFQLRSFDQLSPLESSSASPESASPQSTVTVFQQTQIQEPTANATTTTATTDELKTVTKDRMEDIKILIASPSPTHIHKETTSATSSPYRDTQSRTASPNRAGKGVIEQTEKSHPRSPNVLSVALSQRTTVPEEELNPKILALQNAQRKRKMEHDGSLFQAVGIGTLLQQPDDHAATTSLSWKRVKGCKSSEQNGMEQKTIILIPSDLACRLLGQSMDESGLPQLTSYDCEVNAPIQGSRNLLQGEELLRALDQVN
Chain of Heat shock factor protein 1 (Homo sapiens) (Q00613 whole entry, looked up, the tested form may be a part): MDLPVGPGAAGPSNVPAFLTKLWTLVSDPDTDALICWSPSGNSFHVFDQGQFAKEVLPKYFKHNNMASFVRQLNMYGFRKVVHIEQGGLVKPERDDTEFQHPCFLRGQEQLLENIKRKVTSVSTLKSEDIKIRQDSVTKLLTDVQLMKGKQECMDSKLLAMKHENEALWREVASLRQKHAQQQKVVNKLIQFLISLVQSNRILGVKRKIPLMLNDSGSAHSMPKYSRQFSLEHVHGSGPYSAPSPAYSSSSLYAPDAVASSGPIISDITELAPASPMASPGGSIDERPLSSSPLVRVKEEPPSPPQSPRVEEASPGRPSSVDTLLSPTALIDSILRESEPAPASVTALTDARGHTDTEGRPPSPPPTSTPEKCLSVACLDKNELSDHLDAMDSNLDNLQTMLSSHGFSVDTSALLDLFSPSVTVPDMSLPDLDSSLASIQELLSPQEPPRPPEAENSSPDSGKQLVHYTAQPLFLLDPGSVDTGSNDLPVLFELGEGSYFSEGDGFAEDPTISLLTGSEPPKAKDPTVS

On to `O=[N+]([O-])C(CO)(CO)CO`, for which the outcome in experiment [1], in experiment [2], in experiment [3], in [4], in [5] and in experiment [6] was inactive. The call in [7], in experiment [8], in experiment [9], in experiment [10], in [11] and in experiment [12] was inactive. Also, the call in experiment [13], in experiment [14], in experiment [15], in experiment [16] and in experiment [17] was inactive.
For `CCCc1cc(=O)[nH]c(=S)[nH]1`, the outcome in experiment [1], in experiment [2], in [3], in experiment [4], in experiment [5] and in [6] was inactive. The compound was classed as inactive in experiment [7], in experiment [8], in experiment [9], in experiment [10], in experiment [11] and in experiment [12]. In addition, the call in experiment [13], in experiment [15], in [16] and in experiment [17] was inactive. Further, in experiment [18], the AC50 was 4.56 µM (active).
On to `CC1(C)NC(=O)NC1=O`, for which the call in [1], in [2], in experiment [3], in experiment [4], in experiment [5] and in experiment [6] was inactive. Besides, the outcome in experiment [7], in experiment [8], in [9], in [10], in experiment [19] and in experiment [11] was inactive. The compound was called inactive in experiment [12], in experiment [13], in experiment [15], in experiment [16] and in experiment [17]. Moreover, the results for the AC50 in experiment [18] and in [14] were 26.3 µM (active) and 12 µM (active), respectively.
For `Clc1cc(Cl)c(Cl)cc1Cl`, the compound was classed as inactive in [1], in [2], in experiment [3], in experiment [4], in [5] and in experiment [18]. Moreover, the result in [6], in experiment [7], in [8], in experiment [9], in [10] and in experiment [19] was inactive. In addition, the call in experiment [11], in experiment [12], in experiment [13], in [14], in experiment [15] and in experiment [16] was inactive. The result in experiment [17] was inactive.

The AC50 is the concentration giving half of the maximal activity seen.
